# Screen size: about 350,000 compounds; about 2,300 (0.66%) were called active. This excerpt belongs to a sample that is enriched for actives. Values without a mark were called inactive.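 How the source made its calls: active means mean inhibition of at least 50% after viability correction, with every replicate also passing that limit; inconclusive means mean reaches 50% but only one of two replicates passes; inactive means the rest.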
# Experiment: EWS/Fli-driven NR0B1 reporter inhibitors, primary screen, A673 cells, NR0B1 luciferase, luminescence, MLPCN library (AID 651661);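 further: firefly luciferase signal divided by Alamar Blue viability fluorescence both relative to DMSO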
# Settings: viability-normalised, at 12.6 µM, active compounds read high
row,SMILES,inhibition
1,CCCN1C[C@@H](C)[C@@H](OC)CN(C)C(=O)c2ccc(NC(=O)c3ccc(F)cc3)cc2OC[C@@H]1C,-2.15%
2,O=C(C[C@H]1C=C[C@@H](NC(=O)NC2CCCCC2)[C@@H](CO)O1)NCc1ccc(Cl)cc1,-5.17%
3,CN1c2ccc(-c3cccc(F)c3)cc2[C@H]2[C@H](CCN2C(=O)c2cccc(F)c2)[C@H]1CO,-3.71%
4,CC(OC(=O)c1ccc(Cl)cc1O)C(=O)NCCC1=CCCCC1 (stereo not drawn),1.44%
5,COCC(=O)N1[C@H](CO)[C@H](c2ccccc2)C12CN(C(=O)NC1CCCCC1)C2,-12.4%
6,COC(=O)C(CC#Cc1ccc2c(c1)[C@]1(C(=O)N2)[C@H](c2ccc(O)cc2)N2[C@H](c3ccccc3)[C@H](c3ccccc3)OC(=O)[C@H]2[C@@H]1C(=O)NC[C@H](O)c1ccccc1)C(=O)OC,-4.53%
7,CN(C)C(=O)[C@@H]1[C@@H](CO)[C@@H]2Cn3c(ccc(C4=CCCC4)c3=O)[C@H]1N2Cc1ccccn1,-3.42%
8,CCOc1ccc(OCc2cccc(C(=O)N(CC)CC)c2)cc1,67.8% (active)
9,Cc1ccc(-c2nc3ccc(Br)cn3c2Cc2ccccc2C(F)(F)F)cc1,-71.5%
10,CO[C@@H]1CN(C)C(=O)c2ccc(NC(=O)NC(C)C)cc2OC[C@@H](C)N(Cc2ccc(-c3ccccn3)cc2)C[C@H]1C,0.576%
11,COc1ccccc1NC(=O)N1CC(=O)N2[C@H](C1)[C@H](c1ccc(C#Cc3ccccc3)cc1)[C@@H]2CO,0.577%
12,O=C1/C(=C\c2ccc([N+](=O)[O-])cc2)CS(=O)(=O)C/C1=C/c1ccc([N+](=O)[O-])cc1,74.9% (active)
13,C[C@@H]1CN([C@@H](C)CO)S(=O)(=O)c2ccc(C#Cc3cccnc3)cc2O[C@@H]1CN(C)C(=O)CN(C)C,12.9%
14,O=C(CCl)N(Cc1cccc([N+](=O)[O-])c1)c1cccc(Cl)c1,60% (active)
15,COc1ccc(S(=O)(=O)N2CCCCN3[C@H](C2)[C@H](c2ccc(C4=CCCC4)cc2)[C@@H]3CO)cc1,-9.53%
16,COc1cccc(-n2c(=S)[nH]c3c(oc4ccccc43)c2=O)c1,-11.6%
17,CCOc1ncccc1C(=O)Nc1ccc2c(c1)OCCO2,-5.13%
18,C[C@H]1CN([C@@H](C)CO)C(=O)c2cccc(NS(=O)(=O)c3ccc(F)cc3)c2O[C@@H]1CN(C)C,1.9%
19,O=C(O)C(=Cc1ccc([N+](=O)[O-])cc1)CCc1ccccc1,5.5%
20,Cc1ccc2[nH]c(=O)c(CC(=O)O)c(-c3ccccc3)c2c1,-1.99%
21,COc1ccc(CN(C)C[C@@H]2OCCCC[C@H](C)Oc3ccc(NC(=O)c4ccccc4)cc3C(=O)N([C@H](C)CO)C[C@H]2C)cc1,4.63%
22,COc1ccc2c3c(n(C)c2c1)[C@H](CO)NCC31CCN(C(=O)Nc2ccccc2F)CC1,9.22%
23,C[C@H](O)C#Cc1ccc2c(c1)O[C@H](CN(C)C(=O)C1CCCCC1)[C@@H](C)CN([C@H](C)CO)S2(=O)=O,2.27%

row,SMILES,inhibition
1,COc1ccc(CN(C)C[C@@H]2OCCCC[C@@H](C)Oc3ccc(NS(=O)(=O)c4ccc(C)cc4)cc3C(=O)N([C@@H](C)CO)C[C@H]2C)cc1,-18.8%
2,COCC#Cc1ccc([C@@H]2[C@H](CO)N3C(=O)CN(C(=O)C4CCC4)C[C@@H]23)cc1,-1.21%
3,CN(C)c1ccc2c(c1)[C@@H]1C[C@@H](CC(=O)NCc3ccccn3)O[C@H](CO)[C@@H]1O2,-4.51%
4,CC(C)CC#Cc1ccc2c(c1)O[C@H](CN(C)Cc1ccccc1F)[C@@H](C)CN([C@@H](C)CO)S2(=O)=O,-16.5%
5,Cc1nc(N2[C@H](CO)[C@H](c3ccccc3)[C@H]2CNCC2CCCCC2)sc1C,-4.86%
6,C[C@@H]1CN([C@@H](C)CO)C(=O)c2cc(NS(=O)(=O)c3cn(C)cn3)ccc2O[C@@H](C)CCCCO[C@@H]1CN(C)Cc1ccncc1,4.01%
7,N#C[C@@H]1[C@H](c2ccccc2-c2ccccc2F)[C@@H](CO)N1C(=O)c1ccccn1,31.4%
8,CC(C)CNC(=S)Nc1ccc(F)cc1,86.6% (active)
9,COC(c1ccccc1)(c1ccccc1)C(Oc1nc(C)cc(C)n1)C(=O)O (stereo not drawn),3.9%
10,COc1ccc(-c2nc3c(s2)CCc2onc(-c4ccc(Br)cc4)c2-3)cc1,24.2%
11,CCOC(=O)c1c(C)[nH]c2c1-c1ccccc1C(=O)C2=O,75.3% (active)
12,O=C(C[C@H]1C[C@@H]2c3cc(NC(=O)c4cccnc4)ccc3O[C@@H]2[C@@H](CO)O1)NCc1ccccc1F,6.33%
13,Cc1ccc2nc(-c3ccncc3)cc(C(=O)Nc3ccc4c(c3)OCCO4)c2c1,57.8% (active)
14,COc1ccc(CNS(=O)(=O)c2cc(-c3cc(C)no3)ccc2C(C)C)cc1,55.5% (active)
15,COc1ccc(NC(=O)N[C@@H]2C=C[C@H](CC(=O)NC3CCC3)O[C@@H]2CO)cc1,3.89%
16,C[C@@H]1CCCCO[C@H](CN(C)CC2CC2)[C@@H](C)CN([C@H](C)CO)C(=O)c2cc(NC(=O)Nc3ccc(F)cc3)ccc2O1,-1.94%
17,COCC#Cc1ccc(CC[C@H]2O[C@H]3CC[C@@H](CO)O[C@H]3C[C@H]2NC(=O)Nc2c(C)noc2C)cc1,-3.3%
18,O=C(C1CCCCC1)N1CC(=O)N2[C@H](CO)[C@@H](c3ccc(-c4ccccc4F)cc3)[C@@H]2C1,-0.368%
19,CCCNC(=O)c1c(Cl)cnn1-c1ccc(C)cc1,-130%
20,N#C[C@@H]1[C@H](c2ccc(-c3cccnc3)cc2)[C@H](CO)N1C(=O)C1CC1,-1.35%
21,O=C([C@H]1[C@H](CO)[C@H]2Cn3c(cccc3=O)[C@@H]1N2Cc1cocn1)N1CCCCC1,-0.44%
22,C[C@H]1CN([C@@H](C)CO)S(=O)(=O)c2ccc(C3=CCCCC3)cc2O[C@@H]1CN(C)Cc1ccccc1,23.9%
23,O=C(C[C@@H]1CC[C@H]2[C@@H](COC[C@H](O)CN2Cc2ccc(F)cc2)O1)N1CCc2ccccc2C1,2.81%

row,SMILES,inhibition
1,CCOC(=O)c1c(NC(=O)CSc2nccc(=O)[nH]2)sc(C)c1C,1.69%
2,CC(C)(C)OC(=O)N(Cc1ccccc1)Cc1ccc(OCc2cccc(NC(=O)c3ccccc3)c2)cc1,11.8%
3,CC(=O)Nc1ccc(S(=O)(=O)Nc2ccc(-c3ccc4nnc(C)n4n3)cc2)cc1,18.6%
4,CC(=O)N(CN1C(=O)C2C3C=CC(C3)C2C1=O)c1cccc(Cl)c1 (stereo not drawn),-2.77%
5,O=C(Nc1ccccc1F)N[C@H]1CC[C@@H](CCNS(=O)(=O)c2ccc(F)cc2)O[C@@H]1CO,4.92%
6,COc1cc(SC)ccc1C(=O)NNC(=O)C1COc2ccccc2O1 (stereo not drawn),-2.85%
7,Cc1ccc(-c2nn(-c3ccccc3)cc2/C=C2\SC(=S)N(CCCCCC(=O)O)C2=O)o1,-10.8%
8,CCOc1cc(/C=C(/C#N)c2ccc(Cl)cc2)cc(Cl)c1OCC(=O)O,67.4% (active)
9,C[C@H](CO)N1C[C@H](C)[C@@H](CN(C)Cc2ccc(-c3ccccc3)cc2)Oc2ccc(NC(=O)CCCN(C)C)cc2CC1=O,4.89%
10,C[C@@H]1CN([C@@H](C)CO)C(=O)Cc2cc(NC(=O)CCCCCC(=O)Nc3ccccc3N)ccc2O[C@H]1CN(C)C(=O)Nc1ccc(C(F)(F)F)cc1,8.79%
11,CC(C)NC(=O)Nc1ccc2c(c1)C(=O)N([C@@H](C)CO)C[C@H](C)[C@H](CN(C)C(=O)c1ccccc1)OCCCC[C@@H](C)O2,5.19%
12,C[C@H](CO)N1C[C@H](C)[C@@H](CN(C)C(=O)NC2CCCCC2)Oc2ccc(NC(=O)c3ccncc3)cc2CC1=O,-1.15%
13,CCCN1C[C@@H](C)[C@H](OC)CN(C)C(=O)c2cc(NC(=O)CC)ccc2OC[C@@H]1C,-0.843%
14,CCC(=O)N1CC(=O)N2[C@@H](CO)[C@H](c3ccc(C#CC4CCCC4)cc3)[C@@H]2C1,56.6% (active)
15,O=C(CC1CC1)N1[C@@H]2CN(S(=O)(=O)c3ccc(F)cc3)c3ccccc3[C@@H]2[C@@H]1CO,2.01%
16,C[C@H](CO)N1C[C@H](C)[C@@H](CN(C)Cc2ccncc2)Oc2ncc(C#CC3CC3)cc2C1=O,-3.48%
17,Cc1cccc(N(C)C(=O)c2cc3c(=O)[nH]c4ccc(C)cc4c3s2)c1,65% (active)
18,Cc1cccc(-n2ncc(Cl)c(Cl)c2=O)c1,79.8% (active)
19,CO[C@H]1CN(C)C(=O)c2cc(NC(C)=O)ccc2OC[C@H](C)N(C(=O)CN(C)C)C[C@@H]1C,-2.59%
20,CCCC#Cc1ccc2c(c1)O[C@H](CN(C)C(=O)C1CCCCC1)[C@H](C)CN([C@H](C)CO)S2(=O)=O,9.13%
21,C[C@H](CO)N1C[C@H](C)[C@@H](CN(C)S(=O)(=O)c2ccc([N+](=O)[O-])cc2)OCc2ccccc2-c2c(n(C)c3ccccc23)C1=O,14.6%
22,C[C@H](CO)N1C[C@H](C)[C@H](CN(C)Cc2ccc(C(=O)Nc3ccccc3N)cc2)Oc2ccc(NS(C)(=O)=O)cc2C1=O,27%
